This is a sample that favours compounds with a hit; in the whole collection about 3.5% have one here.
TEAD-YAP block: TEAD-YAP interaction inhibition, primary screen, TEAD-YAP interaction inhibitor project, luminescence, HEK-TIYL cells; TEAD-Gal4/YAP UAS-luciferase luminescence; inhibition, % at 9.12 µM; actives 1.4% (n = 640,000); in the data active = inhibition above about 32%;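 note: 0% = median of test compound wells and 100% = reference inhibitor wells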
FBW7 activator: FBW7 E3 ligase activators, primary screen, biochemical, AlphaScreen, human. F-box/WD repeat-containing protein 7 (Homo sapiens), Q969H0. actives 0.13% (n = 650,000). AID 1259310, 2017. AlphaScreen FBW7–phospho-cyclin E peptide binding, activator screen. normalized activity (activation), % at 26.1 µM; in the data active = normalized activity above about 1.9%;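 note: purified mutant Fbw7 with reduced substrate affinity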
MITF inh: MITF inhibitors, primary screen, biochemical, AlphaScreen, human. actives 0.91% (n = 650,000). inhibition, % at 2.6 µM. Microphthalmia-associated transcription factor (Homo sapiens), O75030. AlphaScreen MITF homodimerization, bead proximity signal; in the data active = inhibition above about 50%;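 note: 0% = vehicle wells with protein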
GPR151 activ: activators of human GPR151, primary screen, cell-based, PathHunter beta-arrestin, luminescence | PathHunter beta-arrestin GPR151 cells | activation, % at 11.2 µM | actives 1% (n = 650,000) | AID 1508602, 2020; in the data active = activation above about 4.9%;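 note: 0% = median of compound wells and 100% = cells with positive control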
Target sequence (Q8TDV0 whole entry, looked up): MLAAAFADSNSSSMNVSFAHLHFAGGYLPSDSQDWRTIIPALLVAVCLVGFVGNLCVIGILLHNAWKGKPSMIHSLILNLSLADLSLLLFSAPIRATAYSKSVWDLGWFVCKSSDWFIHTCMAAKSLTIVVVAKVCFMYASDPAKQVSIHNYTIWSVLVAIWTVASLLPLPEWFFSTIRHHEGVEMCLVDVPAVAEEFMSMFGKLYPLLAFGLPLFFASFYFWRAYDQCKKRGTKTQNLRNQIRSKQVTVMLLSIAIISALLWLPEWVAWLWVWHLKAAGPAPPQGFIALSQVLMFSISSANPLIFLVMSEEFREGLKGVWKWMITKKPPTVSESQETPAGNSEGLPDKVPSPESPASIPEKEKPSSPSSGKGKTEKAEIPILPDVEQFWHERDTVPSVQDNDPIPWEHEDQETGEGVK
GPR151 confirm: GPR151 activators, triplicate retest, confirmation, cell-based, PathHunter beta-arrestin, luminescence | GPR151 PathHunter beta-arrestin cells, 90 min; % of EA-reagent control over plate median | 6,700 tested, under 10 active | activation, % at 11.2 µM | shares compounds with GPR151 activ | AID 1508609, 2020;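 active = mean percent activation across replicates above the confirmation screen cutoff of 4.91%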
GPR119 ag: GPR119 activators in beta-arrestin cells, counter-screen for GPR151 activator project, cell-based, PathHunter beta-arrestin, luminescence, triplicate; actives 0.3% (n = 6,700); AID 1508611, 2020; shares compounds with GPR151 activ; 90 min; 0 = compound-well median, 100 = enzyme-acceptor control; activation, % at 11.2 µM;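 active = mean percent activation in the counterscreen above 29.09%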;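 note: counterscreen on off-target GPR119 to flag nonselective hits from the GPR151 activator screen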
Starred values were filed as active, the others as inactive; ! = not active in a repeat.

How did COc1cccc(/C=N/NC(=O)c2ccc(Cl)c(Cl)c2)c1O do in these assays?
TEAD-YAP block: 9.2; FBW7 activator: -0.1; MITF inh: 6.6; GPR151 activ: -1.3

How did CCC(=O)C1=C(c2ccc(C(C)(C)C)cc2)N(C(=O)CC)n2cnnc2S1 do in these assays?
TEAD-YAP block: 66.8*; FBW7 activator: -0.1; MITF inh: 7.0; GPR151 activ: 6.4*; GPR151 confirm: 0.9; GPR119 ag: -3.1

Results for CCOc1ccc(OCC)c(NC(=O)CN2CCN(C(C)=O)CC2)c1 ?
TEAD-YAP block: -1.3; FBW7 activator: 0.0; MITF inh: 19.1; GPR151 activ: 6.8*; GPR151 confirm: -0.7; GPR119 ag: -6.3

Results for CN(CCC#N)c1ncnc2c1oc1ccccc12 ?
TEAD-YAP block: -8.7; FBW7 activator: -0.1; MITF inh: -6.5; GPR151 activ: 10.5*; GPR151 confirm: 0.0; GPR119 ag: 4.2

Results for CCC(=O)Nc1nnc(SCC(=O)Nc2cccc(Cl)c2)s1 ?
TEAD-YAP block: 1.4; FBW7 activator: 0.8; MITF inh: 13.9; GPR151 activ: 8.8*; GPR151 confirm: -1.1; GPR119 ag: -10.9

Results for O=C(CN1CC(=O)Oc2ccccc21)NCC1CCCO1 (stereo unspecified) ?
TEAD-YAP block: -18.1; FBW7 activator: 0.4; MITF inh: 2.6; GPR151 activ: 13.2*; GPR151 confirm: -1.3; GPR119 ag: -9.3

How did O=[N+]([O-])c1ccc(N2CCc3ccccc3C2)c([N+](=O)[O-])c1 do in these assays?
TEAD-YAP block: 3.7; FBW7 activator: 0.2; MITF inh: -5.6; GPR151 activ: -0.8

What do the screens show for `COc1nc(NCCO)nc(-c2c(C)nn(C)c2C)n1`?
TEAD-YAP block: 8.0; FBW7 activator: 0.0; MITF inh: 2.3; GPR151 activ: 14.2*; GPR151 confirm: -0.6; GPR119 ag: -8.7

Results for C=CCc1ccc(OCCNC)c(OC)c1 ?
TEAD-YAP block: 2.1; FBW7 activator: -0.1; MITF inh: 38.2; GPR151 activ: 3.2

What do the screens show for `O=C(Nc1nncs1)c1cccc(Br)c1`?
TEAD-YAP block: -14.7; FBW7 activator: 0.0; MITF inh: 0.3; GPR151 activ: 2.5

Results for COc1ccc(S(=O)(=O)N2CCN(Cc3ccc(SC)cc3)CC2)cc1 ?
TEAD-YAP block: -2.4; FBW7 activator: -0.2; MITF inh: 45.6; GPR151 activ: -1.6

How did O=C(NC(=S)NCc1ccco1)c1cc([N+](=O)[O-])ccc1N1CCOCC1 do in these assays?
TEAD-YAP block: 2.6; FBW7 activator: -0.2; MITF inh: 3.4; GPR151 activ: 7.4*; GPR151 confirm: -0.3; GPR119 ag: -2.0

What do the screens show for `Cc1cccc(N(CCCN2C(=O)c3cccc4cccc(c34)C2=O)C(=O)c2cccs2)c1`?
TEAD-YAP block: -1.7; FBW7 activator: 0.1; MITF inh: -7.5; GPR151 activ: 5.7*; GPR151 confirm: 1.7; GPR119 ag: 11.9

Results for CCN(CC)CCNC(=O)c1cc(Cl)c(N)cc1OC ?
TEAD-YAP block: -7.2; FBW7 activator: 0.0; MITF inh: 6.3; GPR151 activ: 6.6*!; GPR151 confirm: 1.4; GPR119 ag: -0.2

Results for CN1C(=O)CC(C(=O)Nc2ccc(Cl)cc2)SC1=Nc1cc(Cl)c(O)c(Cl)c1 (stereo unspecified) ?
TEAD-YAP block: -28.4; FBW7 activator: 0.1; MITF inh: 8.1; GPR151 activ: 0.6

Results for Cc1cccc(-c2cnc(C)nc2C2CCCN(C(=O)C3CC(=O)OC34CCCCC4)C2)c1 (stereo unspecified) ?
TEAD-YAP block: 8.9; FBW7 activator: 0.0; MITF inh: 14.5; GPR151 activ: -1.2

Results for O=C(NCCN1CCOCC1)c1nn2c(c1Cl)NC(c1ccc(Br)cc1)CC2C(F)(F)F (stereo unspecified) ?
TEAD-YAP block: -2.0; FBW7 activator: 0.0; MITF inh: -2.4; GPR151 activ: -0.2

Results for Cc1cnc(NC(=O)Cc2ccsc2)s1 ?
TEAD-YAP block: -1.2; FBW7 activator: -0.1; MITF inh: 4.0; GPR151 activ: 6.3*; GPR151 confirm: -0.1; GPR119 ag: -0.9

How did Cn1nc(C(=O)NCc2ccc(F)cc2)c2c1-c1ccccc1OC2 do in these assays?
TEAD-YAP block: -10.0; FBW7 activator: 0.1; MITF inh: -5.8; GPR151 activ: 12.4*; GPR151 confirm: 0.6; GPR119 ag: -0.7

What do the screens show for `O=C(NNC(=O)C12CC3CC(C1)CC(c1ccccc1)(C3)C2)c1ccncc1`?
TEAD-YAP block: 2.3; FBW7 activator: -0.2; MITF inh: -2.4; GPR151 activ: 6.0*; GPR151 confirm: -0.3; GPR119 ag: 0.5

How did COc1cc(C2CC(=O)c3c(ccc4ccccc34)N2)ccc1O (stereo unspecified) do in these assays?
TEAD-YAP block: 8.3; FBW7 activator: -0.1; MITF inh: -7.1; GPR151 activ: 0.3

Results for COc1ccc(CN(CCCN(C)C)CCCN(C)C)cc1OC ?
TEAD-YAP block: 1.3; FBW7 activator: 0.0; MITF inh: 34.5; GPR151 activ: -0.2

Results for CCS(=O)(=O)N1CCN=C1SCc1ccccc1 ?
TEAD-YAP block: 4.6; FBW7 activator: -0.4; MITF inh: -6.7; GPR151 activ: 5.6*; GPR151 confirm: 1.2; GPR119 ag: 10.1

What do the screens show for `O=C(CC(NCc1ccccc1)C(=O)O)Nc1cc(Cl)ccc1Cl` (stereo unspecified)?
TEAD-YAP block: 0.7; FBW7 activator: 0.3; MITF inh: -0.4; GPR151 activ: 7.2*; GPR151 confirm: 0.2; GPR119 ag: 14.5

How did O=C(N/N=C/c1ccc(C(=O)O)cc1)NC1CCCCC1 do in these assays?
TEAD-YAP block: -3.2; FBW7 activator: 0.1; MITF inh: -2.3; GPR151 activ: 0.3

How did C1CCCN(Cc2nnnn2CC2CCCO2)CC1 (stereo unspecified) do in these assays?
TEAD-YAP block: -4.2; FBW7 activator: 0.2; MITF inh: 8.4; GPR151 activ: 0.8

What do the screens show for `O=C(c1ccccc1)c1ccc(C(=O)N2CCCCC2)o1`?
TEAD-YAP block: -57.0; FBW7 activator: 0.0; MITF inh: -5.8; GPR151 activ: 6.7*; GPR151 confirm: -0.6; GPR119 ag: -6.8

Results for c1ccc(-c2noc(CCC3CCCC3)n2)cc1 ?
TEAD-YAP block: 0.2; FBW7 activator: 0.0; MITF inh: 1.1; GPR151 activ: 11.7*; GPR151 confirm: -0.9; GPR119 ag: -8.5
